The values below come from paper PMC7862700, “An all-to-all approach to the identification of sequence-specific readers for epigenetic DNA modifications on cytosine”.

Assay in all cases: DAPPL (digital affinity profiling via proximity ligation, sequencing); 10 mM Tris-HCl pH 7.5, 50 mM NaCl, 1 mM DTT, 4% glycerol, room temperature, 30 min; GST-TFs on glutathione beads, 16-mer random dsDNA library, 0.1% formaldehyde crosslink after washing; high values mean tight binding
Common to all, as to settings: protein: recombinant; tags: N-terminal GST; dsDNA, one strand shown

One assay concerns the target T1, ERF (Homo sapiens, UniProt P50548 1-548).
T1 sequence: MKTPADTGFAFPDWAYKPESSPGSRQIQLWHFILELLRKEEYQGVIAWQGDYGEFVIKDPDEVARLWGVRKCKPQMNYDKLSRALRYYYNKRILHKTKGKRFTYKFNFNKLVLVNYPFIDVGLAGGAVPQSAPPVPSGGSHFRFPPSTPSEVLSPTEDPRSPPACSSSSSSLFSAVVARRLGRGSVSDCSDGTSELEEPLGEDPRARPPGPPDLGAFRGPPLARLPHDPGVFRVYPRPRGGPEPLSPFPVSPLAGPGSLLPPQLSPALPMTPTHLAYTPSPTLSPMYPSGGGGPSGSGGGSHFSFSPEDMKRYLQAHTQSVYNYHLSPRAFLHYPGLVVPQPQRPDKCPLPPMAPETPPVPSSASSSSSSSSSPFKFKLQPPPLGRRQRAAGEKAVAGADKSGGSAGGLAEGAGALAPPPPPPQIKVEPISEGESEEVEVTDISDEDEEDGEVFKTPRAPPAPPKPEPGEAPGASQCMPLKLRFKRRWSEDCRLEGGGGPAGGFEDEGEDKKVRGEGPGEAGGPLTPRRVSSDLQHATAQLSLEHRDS
In a few lines:
(§1)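 A tag-only sample was pooled with DNA-barcoded human transcription factors that had been expressed in yeast as GST fusions and captured on glutathione beads. The pools were incubated for 30 min at room temperature with 200 nmole of a random double-stranded 16-mer DNA library in Tris/NaCl/DTT/glycerol buffer, then washed, crosslinked with 0.1% formaldehyde, proximity-ligated (BsaI/T4 ligase, 1 h, 37 °C), PCR-amplified and sequenced on an Illumina NextSeq500. Binding signal is each hexamer's read frequency for a factor divided by its frequency for the tag-only sample.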

For another assay, the target named is T2, ETV3L (Homo sapiens, UniProt Q6ZN32 1-361).
T2 sequence: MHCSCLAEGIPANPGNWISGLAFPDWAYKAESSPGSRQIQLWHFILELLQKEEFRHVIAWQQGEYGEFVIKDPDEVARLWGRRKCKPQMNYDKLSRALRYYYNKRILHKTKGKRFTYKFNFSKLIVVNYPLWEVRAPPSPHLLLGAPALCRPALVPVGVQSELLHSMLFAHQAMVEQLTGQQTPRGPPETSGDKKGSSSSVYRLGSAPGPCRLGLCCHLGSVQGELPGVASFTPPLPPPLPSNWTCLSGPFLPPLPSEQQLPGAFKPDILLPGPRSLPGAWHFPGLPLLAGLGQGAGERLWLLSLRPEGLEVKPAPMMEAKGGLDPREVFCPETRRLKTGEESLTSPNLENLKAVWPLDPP
In a few lines:
as §1

Another assay concerns the target T3, ETS2 (Homo sapiens, UniProt P15036 1-469).
T3 sequence: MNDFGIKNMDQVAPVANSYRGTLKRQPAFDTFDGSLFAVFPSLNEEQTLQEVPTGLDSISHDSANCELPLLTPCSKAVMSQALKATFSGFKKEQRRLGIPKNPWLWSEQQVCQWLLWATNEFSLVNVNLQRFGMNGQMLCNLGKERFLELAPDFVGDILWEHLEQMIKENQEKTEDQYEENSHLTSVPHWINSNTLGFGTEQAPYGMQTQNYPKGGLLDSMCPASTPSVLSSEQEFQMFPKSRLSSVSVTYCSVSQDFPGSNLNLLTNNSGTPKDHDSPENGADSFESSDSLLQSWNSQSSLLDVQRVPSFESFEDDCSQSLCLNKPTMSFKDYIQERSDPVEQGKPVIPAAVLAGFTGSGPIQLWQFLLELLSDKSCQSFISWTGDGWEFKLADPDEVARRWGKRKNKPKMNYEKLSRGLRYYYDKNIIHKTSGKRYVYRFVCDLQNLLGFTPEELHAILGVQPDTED
In a few lines: as §1

Another assay addresses T4, SPDEF (Homo sapiens, UniProt O95238 1-335).
T4 sequence: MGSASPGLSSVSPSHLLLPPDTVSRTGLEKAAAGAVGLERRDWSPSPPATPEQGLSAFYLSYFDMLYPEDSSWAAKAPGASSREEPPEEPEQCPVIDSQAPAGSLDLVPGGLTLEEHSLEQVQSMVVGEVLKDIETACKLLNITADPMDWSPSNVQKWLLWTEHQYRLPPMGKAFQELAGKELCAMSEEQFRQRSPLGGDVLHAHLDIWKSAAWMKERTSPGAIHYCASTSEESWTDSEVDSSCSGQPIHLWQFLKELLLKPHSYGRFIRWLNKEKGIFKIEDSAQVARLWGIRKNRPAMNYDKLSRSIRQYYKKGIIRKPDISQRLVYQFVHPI
In a few lines:
as §1

For the next assay, the target named is T5, ETV7 (Homo sapiens, UniProt Q9Y603 1-341).
T5 sequence: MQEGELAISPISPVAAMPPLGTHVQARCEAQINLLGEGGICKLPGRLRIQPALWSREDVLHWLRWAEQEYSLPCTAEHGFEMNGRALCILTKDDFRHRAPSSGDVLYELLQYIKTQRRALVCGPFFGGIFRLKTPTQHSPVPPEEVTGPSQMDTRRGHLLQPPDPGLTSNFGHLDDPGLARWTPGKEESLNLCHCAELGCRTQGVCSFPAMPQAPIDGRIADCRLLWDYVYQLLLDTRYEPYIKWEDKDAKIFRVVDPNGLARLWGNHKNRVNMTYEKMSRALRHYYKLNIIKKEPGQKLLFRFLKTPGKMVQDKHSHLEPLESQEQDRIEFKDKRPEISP
In a few lines: as §1

Another assay has as its target T6, ELF5 (Homo sapiens, UniProt Q9UKW6-2 1-255).
T6 sequence: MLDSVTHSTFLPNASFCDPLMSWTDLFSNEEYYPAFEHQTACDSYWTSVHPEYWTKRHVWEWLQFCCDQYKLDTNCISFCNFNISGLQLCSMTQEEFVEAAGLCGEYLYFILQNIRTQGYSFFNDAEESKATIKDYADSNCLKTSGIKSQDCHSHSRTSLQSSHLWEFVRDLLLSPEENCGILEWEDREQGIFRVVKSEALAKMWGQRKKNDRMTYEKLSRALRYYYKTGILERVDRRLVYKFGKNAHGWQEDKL
In a few lines: as §1

In the next assay the target is ETV6 (Homo sapiens, UniProt P41212 1-452). In a few lines:
as §1

Another assay concerns the target T7, ETV3 (Homo sapiens, UniProt P41162-2 1-143).
T7 sequence: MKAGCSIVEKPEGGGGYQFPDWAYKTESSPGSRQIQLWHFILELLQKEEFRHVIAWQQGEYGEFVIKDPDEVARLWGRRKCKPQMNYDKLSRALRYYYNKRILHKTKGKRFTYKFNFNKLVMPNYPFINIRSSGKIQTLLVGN
In a few lines:
as §1

Sequence of ETV6 (P41212 whole entry): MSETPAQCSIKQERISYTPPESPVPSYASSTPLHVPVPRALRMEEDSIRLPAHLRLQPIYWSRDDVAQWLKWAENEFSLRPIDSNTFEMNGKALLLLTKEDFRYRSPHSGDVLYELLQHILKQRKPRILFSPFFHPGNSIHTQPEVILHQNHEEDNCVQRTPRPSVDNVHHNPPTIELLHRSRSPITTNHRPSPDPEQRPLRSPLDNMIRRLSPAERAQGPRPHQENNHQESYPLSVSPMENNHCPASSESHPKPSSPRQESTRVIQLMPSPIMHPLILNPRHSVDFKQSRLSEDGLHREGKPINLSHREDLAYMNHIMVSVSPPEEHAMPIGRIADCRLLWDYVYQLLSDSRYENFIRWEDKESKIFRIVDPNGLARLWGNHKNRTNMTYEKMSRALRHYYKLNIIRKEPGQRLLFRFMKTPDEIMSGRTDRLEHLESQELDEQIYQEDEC

GAAAAC: the binding signal with ERF was 1.11 fold enrichment (6-mer frequency, TF over GST control); with ETV3L it was 1.13 fold enrichment (6-mer frequency, TF over GST control); in the assay with ETS2, 1.11 fold enrichment (6-mer frequency, TF over GST control); in the assay with SPDEF, 1.07 fold enrichment (6-mer frequency, TF over GST control); with ETV7, 1.13 fold enrichment (6-mer frequency, TF over GST control); in the assay with ELF5 it was 1.16 fold enrichment (6-mer frequency, TF over GST control). For the same sequence, the binding signal in the assay with ETV6 was 1.06 fold enrichment (6-mer frequency, TF over GST control).
As for CTTGAA, the binding signal with ERF is 1.2 fold enrichment (6-mer frequency, TF over GST control); with ETV3L it was 1.11 fold enrichment (6-mer frequency, TF over GST control); in the assay with ETS2, 1.16 fold enrichment (6-mer frequency, TF over GST control); with SPDEF, 1.13 fold enrichment (6-mer frequency, TF over GST control); with ETV7, 1.08 fold enrichment (6-mer frequency, TF over GST control); with ELF5, 1.15 fold enrichment (6-mer frequency, TF over GST control). Further, the binding signal with ETV3 was 1.16 fold enrichment (6-mer frequency, TF over GST control); with ETV6, 1.07 fold enrichment (6-mer frequency, TF over GST control).
For the sequence TTCAGT, the binding signal is 1.09 fold enrichment (6-mer frequency, TF over GST control) in the assay with ERF; 1.13 fold enrichment (6-mer frequency, TF over GST control) in the assay with ETV3L; 1 fold enrichment (6-mer frequency, TF over GST control) with ETS2; 1.07 fold enrichment (6-mer frequency, TF over GST control) with SPDEF; 1.04 fold enrichment (6-mer frequency, TF over GST control) in the assay with ETV7; 1.05 fold enrichment (6-mer frequency, TF over GST control) with ELF5. In addition, in the assay with ETV6, the binding signal was 1.06 fold enrichment (6-mer frequency, TF over GST control).
In the case of CCATTC, the binding signal in the assay with ERF was 1.14 fold enrichment (6-mer frequency, TF over GST control); in the assay with ETV3L it was 1.06 fold enrichment (6-mer frequency, TF over GST control); with ETS2 it was 1.13 fold enrichment (6-mer frequency, TF over GST control); in the assay with SPDEF, 1.13 fold enrichment (6-mer frequency, TF over GST control); with ETV7 it was 1.16 fold enrichment (6-mer frequency, TF over GST control); in the assay with ELF5, 1.11 fold enrichment (6-mer frequency, TF over GST control). In addition, the binding signal in the assay with ETV3 is 1.1 fold enrichment (6-mer frequency, TF over GST control); with ETV6, 1.12 fold enrichment (6-mer frequency, TF over GST control).
Take CAAATC: the binding signal with ERF is 1.12 fold enrichment (6-mer frequency, TF over GST control); with ETV3L, 1.1 fold enrichment (6-mer frequency, TF over GST control); with ETS2, 1.09 fold enrichment (6-mer frequency, TF over GST control); with SPDEF it was 1.26 fold enrichment (6-mer frequency, TF over GST control); in the assay with ETV7, 1.13 fold enrichment (6-mer frequency, TF over GST control); in the assay with ELF5 it was 1.08 fold enrichment (6-mer frequency, TF over GST control). Further, the binding signal with ETV6 is 1.05 fold enrichment (6-mer frequency, TF over GST control).
On to TTAAAT, for which the binding signal in the assay with ERF is 1.1 fold enrichment (6-mer frequency, TF over GST control); in the assay with ETV3L, 1.22 fold enrichment (6-mer frequency, TF over GST control); with ETS2 it was 1.19 fold enrichment (6-mer frequency, TF over GST control); in the assay with SPDEF it was 1.16 fold enrichment (6-mer frequency, TF over GST control); with ETV7, 1.21 fold enrichment (6-mer frequency, TF over GST control); with ELF5 it was 1.08 fold enrichment (6-mer frequency, TF over GST control). Also, the binding signal with ETV3 is 1.15 fold enrichment (6-mer frequency, TF over GST control); in the assay with ETV6, 1.23 fold enrichment (6-mer frequency, TF over GST control).
In the case of CACATC, the binding signal with ERF is 1.39 fold enrichment (6-mer frequency, TF over GST control); with ETV3L, 1.41 fold enrichment (6-mer frequency, TF over GST control); with ETS2, 1.38 fold enrichment (6-mer frequency, TF over GST control); with SPDEF, 2.09 fold enrichment (6-mer frequency, TF over GST control); with ETV7, 1.38 fold enrichment (6-mer frequency, TF over GST control); with ELF5 it was 1.42 fold enrichment (6-mer frequency, TF over GST control). Besides, the binding signal in the assay with ETV3 was 1.49 fold enrichment (6-mer frequency, TF over GST control); with ETV6, 1.5 fold enrichment (6-mer frequency, TF over GST control).
